DAX1 inh-1 – DAX1 (NR0B1) inhibitors, primary screen, cell-based, HEK293, Gal4-DAX1, luciferase luminescence. Nuclear receptor subfamily 0 group B member 1 (Homo sapiens), P51843. inhibition, % at 6.75 µM. AID 504766, 2011. HEK293 Gal4-DAX1 luciferase reporter. 340,000 compounds, 0.99% hits;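 active means inhibition above the mean over all tested compounds plus 3 SD, cut at about 4.2% in these data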;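 further: inhibition shows as a rise in luminescence from relieved DAX1 repression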
Target sequence (P51843 207-470 limits assumed): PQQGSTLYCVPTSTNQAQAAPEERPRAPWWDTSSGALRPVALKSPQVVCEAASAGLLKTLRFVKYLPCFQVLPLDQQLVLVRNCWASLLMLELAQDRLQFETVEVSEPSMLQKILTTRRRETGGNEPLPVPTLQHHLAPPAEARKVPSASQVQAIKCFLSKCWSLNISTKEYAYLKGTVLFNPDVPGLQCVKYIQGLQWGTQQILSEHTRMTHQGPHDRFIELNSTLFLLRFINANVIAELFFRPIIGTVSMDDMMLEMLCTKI
hgDAF-12 ag – H. glycines DAF-12 receptor agonists, primary screen, cell-based, luminescence, HEK293, GAL4 fusion, UAS-luciferase; activation, % at 6.8 µM; Nuclear hormone receptor DAF-12 (Heterodera glycines), GAL4 fusion; HEK293 GAL4-hgDAF12 UAS-luciferase reporter, agonist luminescence; normalized to butyrate control; 370,000 compounds, 1.8% hits; AID 687014, 2013;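 active means activation above a cutoff set at the mean of all screened compounds plus 3 SD, cut at about 10% in these data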
DAX1 inh-2 – DAX1 (NR0B1) inhibitors on StAR promoter, primary screen, cell-based, luminescence, SF-1 (NR5A1), full-length DAX-1; HEK293T StAR-luciferase reporter, SF-1/DAX-1 repression relief; inhibition, % at 6.8 µM; 370,000 compounds, 1.1% hits;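 active means inhibition above the mean over all tested compounds plus 3 SD, cut at about 3.6% in these data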;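 further: higher inhibition means more luminescence from relief of DAX-1 repression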
ssDAF-12 act – S. stercoralis DAF-12 nuclear receptor activators, primary screen, cell-based, luminescence, HEK293, GRIP1 co-expression, lit1-tk-luc; HEK293 ssDAF-12/GRIP1 lit1-tk-luc reporter; % of 3 µM dafachronic acid response; 370,000 compounds, 1% hits; AID 652126, 2013; Nuclear hormone receptor DAF-12 (Strongyloides stercoralis); activation, % at 6.8 µM;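 active means activation above the mean over all tested compounds plus 3 SD, cut at about 0.9% in these data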
AHR act – AHR activators, primary screen, cell-based, luminescence, luciferase reporter, human; Aryl hydrocarbon receptor (Homo sapiens), P35869; AHR-responsive luciferase reporter cells; activation, % at 5 µM; 320,000 compounds, 2.5% hits; in the data active means activation above about 47%
hcDAF12 agonist – H. contortus DAF-12 nuclear receptor activators, primary screen, cell-based, luminescence, HEK293, lit1-tk-luc reporter | HEK293 hcDAF-12 lit1-tk-luc reporter; 0% DMSO, 100% Δ7-dafachronic acid | activation, % at 6.8 µM | 370,000 compounds, 1.4% hits | AID 652067, 2013;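 active means activation above the mean of all tested compounds plus 3 SD, cut at about 5.5% in these data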
Numbers stand for hits; . = inactive; / = no result given. Sampled rows, rich in hits. Any-hit rate of the full collection: about 5.7%.

SMILES | DAX1 inh-1 | hgDAF-12 ag | DAX1 inh-2 | ssDAF-12 act | AHR act | hcDAF12 agonist
COc1cc(NC(=S)Nc2ccccn2)c(OC)cc1Cl | . | . | . | . | 58 | .
[N-]=[N+]=CC(=O)C(O)(c1ccccc1)C(Cl)c1ccccc1 (configuration not stated) | / | . | . | . | . | .
CN1CCN(CC#CC(C)(O)C2CC3C=CC2C3)CC1 (configuration not stated) | . | . | . | . | . | .
COc1cc(-c2nc3ccc4ccccc4c3c3c2CCC3)ccc1O | . | . | . | . | 71.6 | .
CC(=O)SC(C[N+](=O)[O-])c1cn(C(C)=O)c2ccccc12 (configuration not stated) | . | . | . | . | 62.9 | .
Cc1ccccc1C1NC(=O)c2ccccc2O1 (configuration not stated) | . | . | . | . | . | .
O=[N+]([O-])c1cccc(-c2ccc(/C=N/NC(=S)NCc3ccco3)o2)c1 | . | . | . | . | . | .
COc1cc(C(=O)O/N=C(\N)c2cccc([N+](=O)[O-])c2)cc(OC)c1OC | 5.1 | . | . | . | . | .
O=C(N/N=C/c1ccc(-c2ccccc2C(=O)O)o1)c1cccs1 | . | 12 | . | . | . | .
CC1(C)CC(=O)C(C=Nc2ccncc2)=C(O)C1 | . | . | . | . | . | .
COc1ccc(CNC(=O)Cn2cc3c(n2)CCCCC3)cc1 | 5.7 | . | . | . | . | .
CC(CC(=O)c1cccs1)CC(=O)c1cccs1 | . | . | . | . | . | .
Oc1c(C=C2N=c3ccccc3=N2)sc(=S)n1-c1ccc(F)cc1 | . | . | . | . | . | .
CC(C)c1ccc(C(=O)Nc2cccnc2)cc1 | . | 10 | . | . | . | .
COc1cccc(NC(=O)C2CCCN2S(=O)(=O)c2ccc3c(c2)C(C)(C)C(=O)N3C)c1 (configuration not stated) | . | . | . | . | . | .
CCOc1ccc2nc(NCCNC(=O)C(C)C)c(C)cc2c1 | . | . | . | . | 47.7 | .
Cn1c(=O)c(-c2cc(=O)[nH][nH]2)c(O)c2ccccc21 | / | . | . | . | 51 | 6.2
O=C(NC12CC3CC(CC(C3)C1)C2)c1ccc(-c2ccc(Cl)cc2)o1 | . | . | . | . | . | .
O=C(c1ccccc1)n1ccn(-c2ccccc2)c1=S | . | . | . | . | 50.8 | .
COc1ccc(Cc2nc3ccccc3[nH]c2=O)cc1 | . | . | . | . | . | .
Cn1c2ccccc2c(=O)c2ccc(C#Cc3ccccn3)cc21 | / | . | . | . | . | .
CCOC(=O)c1c(C)nc(-c2ccccc2)nc1NC(=O)CC | . | . | . | . | 47.1 | .
CCN(CC)c1ccc(S(=O)(=O)N2CCOCC2)cc1NC(=O)COC(=O)c1ccco1 | . | . | . | . | . | .
O=C1c2ccccc2CN1c1ccccc1 | . | . | . | . | . | .
Cn1c(=N)n(CC(=O)c2ccc(F)cc2)c2ccccc21 | . | 11 | . | 1.2 | 65 | 13
CCC(C)NC(=O)[C@@H]1CSC2c3ccccc3C(=O)N21 (some centres not stated) | . | . | . | . | . | .
CCN(CC)C(=O)C(=O)c1cccn1-c1ccc(C#N)cc1 | . | . | . | . | . | .
COC(=O)c1c(NC(=O)c2ccc(Br)s2)sc2c1CCC2 | . | . | . | . | . | .
CN(C)C(=O)c1ccc(N=Nc2c(O)c3ccccc3[nH]c2=O)cc1 | . | . | . | . | / | .
Cc1cccc(CN2CCc3c([nH]c4ccccc34)C2CC(C)C)n1 (configuration not stated) | 4.7 | . | . | . | . | .
